Only some compounds are listed: those with a hit (about 2.4% of all), similar ones and a draw of the others.
D2 ag-1 = activates the human D2 dopamine receptor. actives 0.53% (n = 340,000). P14416. HEK293 T-REx D2 cells, calcium flux agonist mode. activation, % at 2 µM;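 active = activation over 3 SD above normal in the single-dose calcium agonist read, cut at about 30% in these data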; also: 0% is about no effect
Target sequence (P14416 whole entry, looked up): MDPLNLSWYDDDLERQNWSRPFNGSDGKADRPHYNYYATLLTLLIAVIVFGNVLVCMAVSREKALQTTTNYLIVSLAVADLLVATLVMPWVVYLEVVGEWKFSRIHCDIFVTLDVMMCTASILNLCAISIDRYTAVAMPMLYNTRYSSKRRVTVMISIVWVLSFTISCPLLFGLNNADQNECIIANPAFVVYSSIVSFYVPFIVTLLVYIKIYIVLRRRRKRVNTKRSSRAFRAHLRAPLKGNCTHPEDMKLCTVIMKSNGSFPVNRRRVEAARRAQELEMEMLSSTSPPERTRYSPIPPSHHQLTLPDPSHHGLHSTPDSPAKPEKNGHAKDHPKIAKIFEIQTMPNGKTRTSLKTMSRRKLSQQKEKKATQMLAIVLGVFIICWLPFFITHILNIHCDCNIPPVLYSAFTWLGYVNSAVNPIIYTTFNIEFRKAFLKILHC
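Calcium-flux readout, 1 cycle/sec over 180 s following compound pin transfer, in inducible HEK293 Trex D2 cells (force-coupled); dopamine controls included. Positive calcium responses during this window marked compounds as potential agonists.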
D2 ag-2 = activates the human D2 dopamine receptor; DiscoveRx PathHunter D2 beta-arrestin, luminescence, 90 min; 100% = 57 uM dopamine signal; activation, % (concentration not given with the values); P14416; actives 0.084% (n = 360,000); in the data active = activation above about 40%
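Agonist mode: compounds alone added to overnight-plated D2 PathHunter cells for 90 min at 37 C, with 57 uM final dopamine (EC100) defining full response. Beta-arrestin recruitment detected by chemiluminescent reagent, read after 1 h at ambient temperature.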
D2 antagonist = antagonizes the human D2 dopamine receptor. actives 2% (n = 340,000). P14416. HEK293 TREx D2 cells, calcium flux, dopamine EC80. inhibition, % at 10 µM; in the data active = inhibition above about 30%; inactive = below that, where a call was filed; also: 0% is about no effect
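Calcium mobilization kinetics were recorded at 1 s intervals in tetracycline-induced HEK293 T-REx D2 cells, first for 180 s after compound addition and then 180 s after EC80 dopamine.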
D2 PAM-1 = positively modulates the human D2 dopamine receptor allosterically. P14416. HEK293 T-REx D2, calcium flux, EC20 dopamine potentiation. potentiation, % at 10 µM. actives 0.34% (n = 340,000);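 active = potentiation over 3 SD above the plate norm, cut at about 30% in these data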; also: 0% is about no effect
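Tetracycline-induced HEK293 T-REx cells force-coupled to calcium signalling expressed D2; compounds were pin-added after a 10 s baseline, read kinetically 180 s, then an EC20 dopamine challenge followed with a further 180 s calcium read.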
D2 PAM-2 = potentiates the human D2 dopamine receptor allosterically; P14416; DiscoveRx D2 beta-arrestin cells, luminescence, 90 min; 100% = 57 uM dopamine signal; potentiation, % (test concentration not listed); actives 0.23% (n = 360,000); AID 624464; in the data active = potentiation above about 50%
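D2 cells co-treated with compound plus 50 nM dopamine (EC20) for 90 min at 37 deg C to detect potentiation. Beta-arrestin recruitment was read as enzyme-fragment luminescence after 1 h at ambient temperature. Full response was set by 57 uM dopamine.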
* = called active by the depositor; ? = inconclusive; . = no result given.

SMILES | D2 ag-1 | D2 ag-2 | D2 antagonist | D2 PAM-1 | D2 PAM-2
CN(C)c1ccnc(Oc2ccc(Cl)cc2)c1C#N | 0.2 | -2.2 | -19.0 | 42.0* | -7.7
Cc1cc(C)cc(NC(=O)CSc2nc3nc(C)cc(C)c3c(=O)[nH]2)c1 | 0.6 | 0.9 | 34.6* | -2.5 | 1.7
Cc1cc(C)c(C#N)c(SCS(=O)Cc2ccc(Cl)cc2)n1 (stereo not given) | 0.0 | -0.2 | 36.7* | -7.5 | -16.3
Cc1cc(C)[n+]2[nH]c(N)c(N=Nc3ccccc3)c2n1 | . | 1.0 | 0.1 | 1.9 | -5.1
N#C/C(=C/c1ccc(-c2ccc(S(N)(=O)=O)cc2)o1)c1nc2ccccc2s1 | 115.5* | 11.0 | 25.2 | 1.0 | 24.6
O=[N+]([O-])c1cc(-c2ccc(/C=N/c3nc4ccccn4c3-c3ccco3)o2)ccc1Cl | 0.1 | 8.5 | 10.3 | 4.4 | 70.4*
O=C(Nc1ccc2nc(SCC(=O)N3CCOCC3)sc2c1)c1ccccc1Cl | 0.4 | . | . | -3.9 | .
CC(C)(C)c1cc(NC(=O)COC(=O)c2ccc3c(=O)n4c(nc3c2)CCC4)n(-c2ccccc2)n1 | -0.1 | 0.0 | -9.9 | 46.3* | 2.8
CCN(CC)c1ccc(/C=C2\C(=N)N3N=C(CC(=O)N4CCOCC4)SC3=NC2=O)cc1 | 33.4* | -1.1 | 8.4 | -5.4 | -1.8
O=C(C1CCC(C(=O)N2CCc3ccccc32)CC1)N1CCc2ccccc21 (stereo not given) | 7.2 | -0.5 | -2.5 | -29.8 | -2.6
COc1ccccc1N=Cc1nc(-c2ccccc2)oc1OC(C)=O | 0.5 | -1.1 | 50.1* | -8.9 | 5.3
COc1cc(OC)cc(C(=O)N[C@H](C(=O)OCn2nnc3ccccc3c2=O)C(C)C)c1 | -0.7 | -3.7 | -11.8 | 31.1* | -7.1
C=CCc1cccc(/C=N/NC(=O)CCCNc2ccc(C)cc2)c1O | -0.8 | -4.4 | -18.1 | -14.8 | -27.1
O=C1C=C(c2ccccc2)CC(c2cccs2)C1n1cnc([N+](=O)[O-])c1 (stereo not given) | -0.7 | 1.0 | -25.4 | 13.4 | 21.5
Clc1cccc(N2CCN(CCNc3nc4ccccc4n4cnnc34)CC2)c1 | 3.8 | 2.7 | 41.8* | -20.8 | -15.7
O=C(Nc1cnn(Cc2c(Cl)cccc2Cl)c1)C(c1ccccc1)c1ccccc1 | 0.5 | -0.8 | 15.7 | 32.9* | 1.3
COC(=O)CCN1CCC(c2cc(-c3cccc(C(F)(F)F)c3)n[nH]2)CC1 | 1.1 | -3.4 | -26.8 | -8.5 | -9.6
O=C(Nc1ccccc1)c1cc2c(-c3ccccc3)nn(-c3ccccc3)c2s1 | 1.4 | . | . | -12.3 | .
N#CCc1c(C#N)c(N)nc(N2CCN(Cc3ccc4c(c3)OCO4)CC2)c1C#N | 1.7 | -1.4 | 17.9 | -35.1 | -28.3
COc1cc2c(cc1Cl)/C(=C\CCN(C)C)c1ccccc1S2 | 2.0 | -3.2 | 36.5* | -22.4 | -49.3
CC1CCCC(NS(=O)(=O)c2cccc3nsnc23)C1C (stereo not given) | -1.8 | 6.8 | -12.5 | -5.0 | -7.6
COc1ccc2[nH]c(C(=O)N3CCCN(Cc4ccc(F)cc4)CC3)cc2c1 | 0.0 | 2.3 | -9.5 | -21.2 | -5.3
COC(=O)C1=C(Cn2cnc3ccccc32)NC(=O)NC1c1cc(C)ccc1C (stereo not given) | 0.8 | 51.6* | -8.8 | -2.6 | 90.7*
COc1cccc(N2CCN(c3ncnc4c3[nH]c3ccc(F)cc34)CC2C)c1 (stereo not given) | 3.1 | 10.0 | -1.4 | -2.3 | 51.9*
Cc1noc(C)c1C(=O)OC(C)C(=O)c1c[nH]c2ccccc12 (stereo not given) | . | 1.0 | . | . | -15.4
SMILES | D2 ag-1 | D2 ag-2 | D2 antagonist | D2 PAM-1 | D2 PAM-2
Cc1cc(=O)n2nc(N3CCC(C(=O)Nc4ccc(Br)cc4F)CC3)sc2n1 | . | . | . | 3.0 | .
COC(=O)c1ccc(NC(C)C(=O)OC)c([N+](=O)[O-])c1 (stereo not given) | -0.8 | 1.2 | 42.8* | -10.1 | 2.7
FC(F)(F)c1cccc(CN2CCN(c3ncccn3)CC2)c1 | . | 48.0* | . | . | ?
O=S1(=O)CC(O)C(NCc2ccco2)C1 (stereo not given) | 0.8 | 0.2 | 33.9* | -5.9 | -11.0
COc1ccc(NC(=O)CC2SC(N3CCOCC3)=NC2=O)c(OC)c1 (stereo not given) | . | 2.1 | . | . | -5.4
O=C(c1ccc2c(c1)OCO2)C1CCCN(C2CCN(CCc3ccccc3)CC2)C1 (stereo not given) | -0.9 | -1.5 | 69.8* | -27.8 | -11.8
Cc1cc(C)c(C(=O)OCc2csc(CC(=O)Nc3ccccc3C)n2)c(C)c1 | -0.1 | 2.0 | -8.5 | 13.3 | 0.3
CN(C)S(=O)(=O)c1ccc(C(=O)OCC2CC2(Cl)Cl)cc1 (stereo not given) | -1.0 | -3.3 | 8.0 | 0.3 | -7.2
CC(C)C(OC(=O)Cn1nnc2ccccc21)C(=O)NC1CCCC1 (stereo not given) | 0.9 | 0.2 | -1.6 | 12.9 | -3.1
COc1ccc(NC(=O)c2ccc3nc(C)c(N(C)C(=O)CCc4ccccc4)n3c2)cc1OC | . | 3.4 | . | . | -5.3
CN(C)c1ccc(CNC(=O)CCc2ccc(S(=O)(=O)N3CCCCCC3)cc2)cc1 | 0.0 | -5.7 | -22.8 | -3.3 | 2.4
COc1cccc(OC)c1OCCCCN1CCC(Cc2ccccc2)CC1 | 0.3 | 0.4 | 76.3* | -26.7 | -21.7
COc1ccc([C@@H](NC(=O)OC(C)(C)C)C(=O)OC(C)(C)C)cc1 | 0.4 | -4.5 | 11.4 | 5.7 | -7.7
CC(C)(C)OC(=O)N1CCC[C@H]1C(=O)Nc1ccc(C#N)cc1 | 0.3 | -5.2 | 62.7* | -7.5 | -6.0
CCC(C)c1ccc(NC(=S)N2CCN(c3ccccn3)CC2)cc1 (stereo not given) | 30.3* | 3.3 | 19.5 | -5.4 | 1.9
Cc1ccc(CNC(=O)c2cc(S(=O)(=O)N3CCCCCC3)cn2C)cc1 | -0.5 | . | . | -4.2 | .
Cc1ccc(S(=O)(=O)NCCC(=O)N2CCN(S(=O)(=O)c3ccccc3)CC2)cc1C | -0.1 | -8.7 | 18.0 | -9.3 | -3.4
COc1ccc(S(=O)(=O)NCC2CCC(C(=O)NCCCN3CCCC3=O)CC2)cc1 (stereo not given) | 0.0 | -3.8 | 31.9* | 14.8 | -7.0
O=C(NC1CC(=O)N(c2cccc(F)c2)C1)c1ccc2c(c1)OCO2 (stereo not given) | 0.1 | . | . | -11.3 | .
COc1ccc(OC)c(-c2csc(NC(=O)Cn3[nH]c(=O)c4ccccc4c3=O)n2)c1 | 4.3 | -5.5 | 31.9* | 0.2 | -23.0
CC(=O)NC(CC(=O)NC(C)c1ccc(Cl)cc1Cl)c1ccccc1 (stereo not given) | -5.1 | -0.9 | 34.4* | -4.8 | -16.3

High-throughput results deposited in PubChem by National Center for Advancing Translational Sciences (NCATS).
